# Screening results (PubChem BioAssay)
# JMJD2A Tudor: blocks the human JMJD2A Tudor domain. O75164. AlphaScreen JMJD2A-Tudor / H3K4me3 peptide binding. Potency, µM (doses to about 114 µM), for the others: top-dose activity change, negative = inhibition, actives largely listed as inhibitors. 390,000 tested, 4.4% active; further: potency means the concentration at half of the fitted maximal effect; on the % scale 0 is the no-effect control and ±100 the full control effect; nearly all actives have a fitted effect of over 50% in size
# PI5P4K alpha inh: inhibitors of human PI5P4K alpha; PI5P4Kalpha enzyme, ADP-Glo luminescence, 60 min; hits give low values; max response, %; 330,000 tested, 1.2% active; AID 652105; active means max response of -50% or lower; inconclusive means between -30% and -50%; inactive means -30% or higher; further: value at the top dose of about 77 µM; on the % scale 0 is the no-effect control and ±100 the full control effect
# Target sequence (P48426 whole entry, looked up): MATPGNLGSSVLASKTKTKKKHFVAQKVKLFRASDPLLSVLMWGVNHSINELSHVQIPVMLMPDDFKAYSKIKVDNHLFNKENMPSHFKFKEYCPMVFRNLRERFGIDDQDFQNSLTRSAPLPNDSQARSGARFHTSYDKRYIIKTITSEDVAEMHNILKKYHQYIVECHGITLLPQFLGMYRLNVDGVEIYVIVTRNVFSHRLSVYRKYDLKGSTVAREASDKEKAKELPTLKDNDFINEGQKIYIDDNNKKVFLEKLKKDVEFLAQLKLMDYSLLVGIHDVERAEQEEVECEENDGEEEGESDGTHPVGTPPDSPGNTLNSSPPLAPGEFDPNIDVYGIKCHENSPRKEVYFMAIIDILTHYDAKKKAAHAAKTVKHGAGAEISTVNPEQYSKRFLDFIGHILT
#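 Single end-point luminescence (ADP-Glo) quantified ADP from PI5P4Kalpha turnover; ATP 5 microM final, 1 h at RT, 0.1% CHAPS and 0.28 mM EGTA in HEPES pH 7.4.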
# G9a block: inhibitors of human histone lysine methyltransferase G9a. Potency, µM (doses to about 102 µM), for inactives: at the highest dose activity, negative = inhibition, hits mostly inhibitors. AID 504332. 350,000 tested, 8.8% active. G9a H3K9 monomethylation, AlphaScreen, 2 h. Q96KQ7; further: potency means the concentration at half of the fitted maximal effect; on the % scale 0 is the no-effect control and ±100 the full control effect; nearly all actives have a fitted effect of over 75% in size
#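 Quantitative HTS format: methyltransferase activity on a biotin-tagged H3K9 peptide is measured by AlphaScreen, using a rabbit anti-monomethyl-H3K9 antibody with streptavidin donor and anti-IgG acceptor beads. Final levels are 20 nM enzyme, 500 nM peptide, 20 uM SAM; 2 h RT.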
# PLK1 PBD inh: blocks phosphopeptide binding to human PLK1 polo-box domain. 360,000 tested, 2.8% active. Plk1 PBD binding of FITC phosphopeptide, fluorescence polarization. Potency, µM, for the others: max response, negative = inhibition, most hits filed as inhibitors. AID 720504; further: potency means the concentration at half of the fitted maximal effect; series mostly up to about 57 µM; on the % scale 0 is the no-effect control and ±100 the full control effect; nearly all actives have a fitted effect of over 65% in size
# HP1b chromo inh: blocks HP1-beta chromodomain binding to methylated histone tails | P83916 | AlphaScreen HP1-beta / biotin-H3K9me3 peptide binding | Potency, µM (top dose mostly 114 µM), inactives show top-dose activity change, negative = inhibition, hits mostly inhibitors | 390,000 tested, 0.56% active; further: potency means the concentration at half of the fitted maximal effect; nearly all actives have a fitted effect of over 70% in size
# Target sequence (P83916 whole entry, looked up): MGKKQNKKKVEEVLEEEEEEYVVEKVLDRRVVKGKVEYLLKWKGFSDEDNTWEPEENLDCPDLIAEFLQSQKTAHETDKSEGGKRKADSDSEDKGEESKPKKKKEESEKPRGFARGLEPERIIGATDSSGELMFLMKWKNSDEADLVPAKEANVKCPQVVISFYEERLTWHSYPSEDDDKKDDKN
#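 Compound inhibition of the preformed complex between 50 nM HP1-beta and 50 nM biotinylated H3K9me3 peptide was read by AlphaScreen. Buffer was PBS pH 7.4 with 0.01% Tween-20. Incubations ran 30 min at room temperature, with 10 ug/mL donor/acceptor beads.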
# BAZ2B block: inhibitors of human BAZ2B bromodomain | AlphaScreen BAZ2B-H3K14Ac peptide displacement | Potency, µM (series often up to 114 µM), without a hit: top-dose activity change, negative = inhibition, hits mostly inhibitors | 360,000 tested, 4.4% active; further: potency means the concentration at half of the fitted maximal effect; on the % scale 0 is the no-effect control and ±100 the full control effect; nearly all actives have a fitted effect of over 60% in size
#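 Multi-concentration screen (max 110 uM) measuring displacement of acetylated histone H3 peptide from BAZ2B by AlphaScreen, using 50 nM protein, 50 nM peptide and 10 ug/mL streptavidin donor plus Ni-chelate acceptor beads.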
# An asterisk follows results filed as active; ? = inconclusive; · = no result shown; [ ] = remark or other dose. Hits are enriched below; roughly 12% of the tested compounds scored in any of these assays. Unless noted, the call rests on the fitted dose curve; in most records, active means well fitted curve in the direction sought with a large enough effect; inconclusive means small, poorly fitted or top-dose-only effect, or another doubt; inactive means no such curve, though single readings can be large; an effect the other way counts as inactive or inconclusive.
SMILES,JMJD2A Tudor,PI5P4K alpha inh,G9a block,PLK1 PBD inh,HP1b chromo inh,BAZ2B block
Nc1nc(=S)c2ncn(C3OC(CO)C(O)C3O)c2[nH]1 (stereo not drawn),7.94µM*,-80.7*,2µM*,10.6µM*,?,44.7µM*
Oc1c(C(c2ccccc2F)N2CCN(Cc3ccccc3)CC2)sc2nc(-c3ccco3)nn12 (stereo not drawn),?,·,-34.0%[59 µM],·,31.3%,?
CN(C)CCCOC(=O)c1ccc(Br)cc1,8.0%,-0.7,44.7µM*,-0.6%,42.9%,9.9%
CS(=O)(=O)Cc1ccc(C(=O)NCC2(N3CCCCC3)CCCCC2)cc1,0.4%,11.5,12.0%,-0.7%,26.8%,3.6%
CCN(C(=O)C1CCCN(c2ncnc3c2nc2n3CCCCC2)C1)c1cccc(C)c1 (stereo not drawn),-19.5%,·,-29.9%[59 µM],·,2.4%,-22.5%
CCOc1ccc(OCC)c(NC(=O)CN2CCN(c3cccc(C)c3)C(C)C2)c1 (stereo not drawn),1.12µM*,-0.1,?,0.2%,25.1µM*,50.1µM*
Cc1cc(Nc2ccccc2F)n2ncnc2n1,-12.7%,0.5,50.1µM*,?,49.8%,5.7%
CCC(C)NC(=O)c1ccc2c(c1)nc1n2CCCCC1 (stereo not drawn),-13.3%,·,1.3%[59 µM],·,9.5%[57 µM],1.4%
COc1ccc(NC(=O)CSc2c3c(nc4ccccc24)CCC3)c(OC)c1,-35.7%,2.5,-28.0%[59 µM],-11.1%,22.0%,-2.7%
Cc1cccc(-c2c3c(=O)n(C)c(=O)n(C)c3cn2CC2CCCO2)c1 (stereo not drawn),-10.4%,0.8,39.8µM*,-14.5%,33.9%,-13.4%
Cc1sc2ncnc(N3CCC(C(=O)Nc4nnc(SCc5ccccc5F)s4)CC3)c2c1C,-14.5%,-2.3,?,0.9%,20.5%,2.7%
COc1cccc(NC(=O)CN(C)C(C)C(=O)NC(C)c2ccc(Cl)cc2Cl)c1 (stereo not drawn),-13.8%,-4.6,28.2µM*,-0.2%,39.9%,-2.0%
COc1cccc(-c2nc(N3CC(C)CC(C)C3)c3ccccc3n2)c1O (stereo not drawn),?,4.2,35.5µM*,1.4%,?,?
CN(Cc1cc(=O)n2ccsc2n1)c1ccccc1,-6.9%,1.7,0.0%[59 µM],-9.0%,40.4%,0.9%
Cc1ccc(C(=O)Oc2ccc(C(=O)COC(=O)C3CC(=O)N(Cc4ccco4)C3)cc2)cc1 (stereo not drawn),?,?,?,?,-18.0%,50.1µM*
O=C(Nc1ccccc1)c1cccc(N2CCCS2(=O)=O)c1,-9.4%,·,-26.4%[59 µM],·,37.3%,-1.5%
COC(=O)c1cc2oc(C)cc2n1CC(=O)Nc1ccc(C)c(C)c1,-24.5%,·,?,-7.8%,2.5%,-6.3%
COc1ccc(NC(=O)Nc2sc(=S)n(C)c2C)cc1,-15.8%,-2.4,50.1µM*,?,-22.4%,-37.1%
COc1ccc(NC(=O)COC(=O)c2ccc(OC)c(S(=O)(=O)N3CCCC3)c2)cc1OC,-6.4%,0.1,-8.7%[12.7 µM],4.4%,37.0%,-1.6%
C#CCOCCOCCOCCNc1nc(N2CCN(C(=O)[C@H](Cc3ccc(O)cc3)n3cc([C@@H](N)C(C)CC)nn3)CC2)nc(N2CCN(C(=O)[C@H](Cc3cc4ccccc4[nH]3)n3cc([C@@H](N)Cc4ccc(O)cc4)nn3)CC2)n1 (stereo partly drawn),·,·,?,·,·,31.6µM*
Cc1cc(N2C(=O)C(O)=C(C(=O)c3ccco3)C2c2cccc(O)c2)no1 (stereo not drawn),-24.3%,0.3,?,?,39.1%,?
COc1cc(/C=N/NC(=O)c2ccc(Cn3cc([N+](=O)[O-])cn3)o2)cc(Br)c1O,-10.8%[57.1 µM],-5.9,8.91µM*,-16.0%,15.6%,-28.4%
COc1cc(C2C(C(=O)c3cccs3)=C(O)C(=O)N2CCN2CCOCC2)cc(OC)c1OC (stereo not drawn),2.1%,1.4,?,-8.2%,40.2%,2.5%
CC1=C(C(=O)N(C)C)CC(CC(=O)NCCCCc2ccccc2)C(=O)N1Cc1ccccc1 (stereo not drawn),·,-7.9,·,-10.0%,·,·
O=C(c1cc2ccccc2oc1=O)N1CCN(c2ccc(Cl)cc2)CC1,1.0%,·,-6.0%[59 µM],·,33.0%,0.1%
SMILES,JMJD2A Tudor,PI5P4K alpha inh,G9a block,PLK1 PBD inh,HP1b chromo inh,BAZ2B block
CN1CCN(c2nc3ccccc3nc2C(C#N)S(=O)(=O)c2ccccc2)CC1 (stereo not drawn),-8.0%,0.6,·,7.9%,43.0%,-16.7%
Cc1cc(NC(=O)CSc2nnnn2-c2ccc(C)c(Cl)c2)no1,-7.0%,-0.7,44.7µM*,-25.0%,22.9%,7.3%
Cc1ccc(NC(=S)C2=C(O)c3sccc3N(C)S2(=O)=O)cc1,-26.4%,-20.4,17.8µM*,?,6.4%,-38.9%
Cc1cc2c(s1)c1cnn(Cc3ccc(Cl)c(F)c3)c(=O)c1n2C,-24.7%,·,·,·,·,·
CCn1cc(C(=O)NCCc2ccc(OC)c(OC)c2)c(=O)c2cc(S(=O)(=O)N3CCC(C)CC3)ccc21,-24.7%,·,-26.0%[59 µM],·,27.6%,·
Cc1nn(-c2ccccc2)c2c1C(c1ccc([N+](=O)[O-])cc1)N1C(=N2)C(=O)Nc2ccccc21 (stereo not drawn),-32.1%,-9.0,-1.0%[59 µM],-17.2%,-8.5%,?
CNc1ccc(-c2ccccc2CO)cn1,·,-5.6,·,-0.8%,·,·
C[C@@H]1O[C@@H](O[C@H]2[C@H](Oc3cc(O)c4c(c3)O[C@H](c3ccc(O)cc3)CC4=O)O[C@H](CO)[C@@H](O)[C@@H]2O)[C@H](O)[C@H](O)[C@H]1O,-9.7%,-6.7,44.7µM*,-12.3%,55.6%,-15.8%
Cn1nnc(NC(=S)NC(=O)c2ccc3ccccc3c2)n1,·,-22.7,·,-18.1%,·,·
Cc1ccc(NC(=O)c2c(C)oc3ncnc(N4CCCCC4)c23)c(C)c1,-24.6%,·,-3.8%[59 µM],·,-12.4%,-3.7%[57.1 µM]
CC(C)(C)c1ccc(/C=N/NC(=O)C[n+]2ccccc2)cc1,-16.1%,3.1,-2.5%,1.3%,4.7%,-24.9%
CCOc1ccc(-c2c(C)nn3c(C)c(C(=O)NCCc4ccc(C)cc4)cnc23)cc1OCC,-31.7%,·,7.3%[59 µM],·,54.4%,-14.2%
Cc1cc(C)c2nc(C)cc(N/N=C/c3ccc(O)cc3)c2c1,50.1µM*,-14.9,?,-21.4%,5.6%,39.8µM*
CCN(C(=O)CSc1nc(-c2ccccc2)no1)c1cccc(C)c1,92.2%,·,8.4%[59 µM],·,147.3%,143.3%
Cc1cc(-c2n[nH]c(=S)n2/N=C/c2ccc(C)o2)n[nH]1,3.16µM*,0.1,7.94µM*,-14.2%,?,-28.9%
O=C(N/N=C/c1ccc(-c2ccc(S(=O)(=O)Nc3ncccn3)cc2)o1)c1cc2ccccc2cc1O,50.1µM*,-84.4*,?,26.7µM*,28.2µM*,17.8µM*
CCC(CC)COC(=O)C(C#N)c1nc2ccccc2nc1N1CCN(CC)CC1 (stereo not drawn),?,·,44.7µM*,-1.3%,7.3%,35.5µM*
COc1cc(OC)c(NC(=O)N2CCc3c([nH]c4ccccc34)C2c2ccccc2F)cc1Cl (stereo not drawn),?,·,?,·,13.2%,-37.8%
COc1ccc(OCC(=O)N/N=C/c2cccn2-c2cccc(C(=O)O)c2)cc1,44.7µM*,-20.3,35.5µM*,-19.3%,?,79.4µM*
COc1cccc(CN2CCN(c3cccc(C(F)(F)F)c3)CC2)c1OC,2.24µM*,·,6.31µM*,-5.3%,?,?
Cc1ccc(S(=O)(=O)Nc2cc3c(cc2NCc2ccccc2)n(C)c(=O)n3C)c(C)c1,?,·,11.2µM*,·,-15.5%,50.1µM*
S=c1nc(-c2sccc2OCc2ccc(Cl)cc2Cl)[nH][nH]1,-8.3%[11.4 µM],?,44.7µM*,?,-14.4%,?
